Structures are written as SMILES. The panel holds about 79,000 compounds, 15% with a hit somewhere; the sample as a whole holds those more often. Unmarked numbers belong to inactive results. Calls of active or inactive are those of the source. Cut-off read from the data, not from the text of the source: active = growth inhibition above about 70%; inactive = the rest.

These results are taken from PubChem BioAssay (NCI).

A short description of assay [1]: NCI Yeast Anticancer Drug Screen. Data for the rad50 strain (AID 155).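 Note: 0% = growth of vehicle-only cultures of the same strain.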 As to conditions: S. cerevisiae rad50 strain growth inhibition, hits give high values. The method, boiled down:
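Relative growth inhibition (compound vs vehicle) was measured in yeast with a defined repair-gene alteration.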

Assay [2] is described as follows: NCI Yeast Anticancer Drug Screen. Data for the mec2-1 strain (AID 157). To be noted: S. cerevisiae mec2-1 strain, hits give high values. The method, boiled down: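 Growth inhibition is read against vehicle-treated controls after compound exposure of the mec2-1 yeast strain, which is defective in DNA damage repair or cell cycle control.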
Assay [3] is described as follows: NCI Yeast Anticancer Drug Screen. Data for the sgs1 mgt1 strain (AID 161).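 Note: 0% = growth of cultures given vehicle only.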 To be noted: S. cerevisiae sgs1 mgt1 strain, hits give high values. Put shortly: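 This yeast growth screen uses a strain with defined DNA-repair lesions; compound-treated growth is compared with vehicle-treated growth.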
A short description of assay [4]: NCI Yeast Anticancer Drug Screen. Data for the cln2 rad14 strain (AID 165).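 Note: 0% = growth equal to vehicle treated cultures.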 As to conditions: S. cerevisiae cln2 rad14 strain, hits give high values. Put shortly:
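Growth inhibition, relative to vehicle-treated controls, is the read-out. The test organism is a yeast strain with defined genetic alterations, cln2 rad14.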

Assay [5] can be described thus: NCI Yeast Anticancer Drug Screen. Data for the bub3 strain (AID 167). As to conditions: S. cerevisiae bub3 mutant strain, hits give high values. Put shortly: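 Screening used yeast with an engineered genetic alteration affecting cell cycle control. Compound-exposed cultures were compared with vehicle cultures, and reduced growth was taken as inhibition.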
Assay [6] in a line: NCI Yeast Anticancer Drug Screen. Data for the mlh1 rad18 strain (AID 175). As to conditions: S. cerevisiae mlh1 rad18 strain growth inhibition, hits give high values. Put shortly: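 Cells of a genetically altered yeast strain, deficient in DNA damage repair, were treated with compound. Their growth was then compared with that of vehicle-treated cultures to give inhibition.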

Setting [7] is: at 5.0 µM (retest, dose inferred, filed as 0.5).
[8] abbreviates: at 50.0 µM (retest, dose inferred, filed as 5.0).

For the compound `[CH3][Sn]([CH3])([Br])[Br].c1ccc(-c2nnc(-c3ccccn3)nc2-c2ccccc2)cc1`, the growth inhibition in assay [1] (setting [7]) was -3%; in assay [1] (setting [8]), 80% (active); in assay [1] (at 50.0 µM), 20.4%; in assay [2] (setting [7]), -16%; in assay [2] (setting [8]), 58%; in assay [2] (at 50.0 µM), 32.9%. Moreover, the growth inhibition in assay [3] (setting [7]) is -9%; in assay [3] (setting [8]) it was 53%; in assay [3] (at 50.0 µM), 16.4%; in assay [4] (setting [7]), -17%; in assay [4] (setting [8]), 90% (active); in assay [4] (at 50.0 µM) it was 11.8%. For the same compound, the growth inhibition was -4% in assay [5] (setting [7]); 87% (active) in assay [5] (setting [8]); -3.3% in assay [5] (at 50.0 µM); -23% in assay [6] (setting [7]); 47% in assay [6] (setting [8]); 23.8% in assay [6] (at 50.0 µM).
On to `CC1(C)N=C(N)N=C(N)N1c1ccc(OCC(=O)Nc2cccc(S(=O)(=O)F)c2)c(Cl)c1`, for which the growth inhibition in assay [1] (setting [7]) was 4%; in assay [1] (setting [8]), 38%; in assay [1] (at 50.0 µM), 70.5% (active); in assay [2] (setting [7]) it was -20%; in assay [2] (setting [8]), 97% (active); in assay [2] (at 50.0 µM), 95.6% (active). Also, the growth inhibition in assay [3] (setting [7]) was -3%; in assay [3] (setting [8]), 63%; in assay [3] (at 50.0 µM), 64.1%; in assay [4] (setting [7]), -2%; in assay [4] (setting [8]), -5%; in assay [4] (at 50.0 µM), -25.9%. Besides, the growth inhibition is -6% in assay [5] (setting [7]); 32% in assay [5] (setting [8]); -1.45% in assay [5] (at 50.0 µM); 12% in assay [6] (setting [7]); 65% in assay [6] (setting [8]); 45% in assay [6] (at 50.0 µM).
On to `C1CCNCC1.O=C([CH-]C(=O)C(F)(F)F)c1ccc2c(c1)C(=O)c1ccccc1-2.O=C([CH-]C(=O)C(F)(F)F)c1ccc2c(c1)C(=O)c1ccccc1-2.O=C([CH-]C(=O)C(F)(F)F)c1ccc2c(c1)C(=O)c1ccccc1-2.O=C([CH-]C(=O)C(F)(F)F)c1ccc2c(c1)C(=O)c1ccccc1-2.[Eu+3]`, for which the growth inhibition in assay [1] (setting [7]) was 54%; in assay [1] (setting [8]), 79% (active); in assay [1] (at 50.0 µM), 70.3% (active); in assay [2] (setting [7]), 42%; in assay [2] (setting [8]), 64%; in assay [2] (at 50.0 µM) it was 20.2%. For the same compound, the growth inhibition is 15% in assay [3] (setting [7]); 58% in assay [3] (setting [8]); 52.2% in assay [3] (at 50.0 µM); 54% in assay [4] (setting [7]); 77% (active) in assay [4] (setting [8]); 61.5% in assay [4] (at 50.0 µM). The growth inhibition in assay [5] (setting [7]) is 34%; in assay [5] (setting [8]) it was 71% (active); in assay [5] (at 50.0 µM), 52.2%; in assay [6] (setting [7]), 40%; in assay [6] (setting [8]), 69%; in assay [6] (at 50.0 µM) it was 49.1%.
For `CC(=O)NC1=C(N(CCCl)CCCl)C(=O)c2ccccc2C1=O`, the growth inhibition is 20% in assay [1] (setting [7]); 98% (active) in assay [1] (setting [8]); 99% (active) in assay [1] (at 50.0 µM); 12% in assay [2] (setting [7]); 98% (active) in assay [2] (setting [8]); 98.2% (active) in assay [2] (at 50.0 µM). Besides, the growth inhibition in assay [3] (setting [7]) was 18%; in assay [3] (setting [8]), 99% (active); in assay [3] (at 50.0 µM), 98.2% (active); in assay [4] (setting [7]) it was -4%; in assay [4] (setting [8]), 96% (active); in assay [4] (at 50.0 µM), 96.2% (active). Further, the growth inhibition in assay [5] (setting [7]) was 23%; in assay [5] (setting [8]), 97% (active); in assay [5] (at 50.0 µM), 99% (active); in assay [6] (setting [7]), 18%; in assay [6] (setting [8]) it was 98% (active); in assay [6] (at 50.0 µM), 98.9% (active).
Regarding `CCCC(=O)O.CCCC(=O)O.CCCC(=O)O.CCCC(=O)O.[Rh].[Rh]`, the growth inhibition in assay [1] (setting [7]) is 25%; in assay [1] (setting [8]) it was 44%; in assay [1] (at 50.0 µM), 22%; in assay [2] (setting [7]), 34%; in assay [2] (setting [8]), 61%; in assay [2] (at 50.0 µM) it was 48.5%. The growth inhibition in assay [3] (setting [7]) is 28%; in assay [3] (setting [8]), 59%; in assay [3] (at 50.0 µM), 30.1%; in assay [4] (setting [7]), 42%; in assay [4] (setting [8]), 69%; in assay [4] (at 50.0 µM) it was 43.5%. The growth inhibition in assay [5] (setting [7]) was 37%; in assay [5] (setting [8]) it was 64%; in assay [5] (at 50.0 µM) it was 33.7%; in assay [6] (setting [7]), 29%; in assay [6] (setting [8]) it was 52%; in assay [6] (at 50.0 µM) it was 24.1%.
Take `[Hg][c]1ccccc1`: the growth inhibition in assay [1] (setting [7]) was 99% (active); in assay [1] (setting [8]), 94% (active); in assay [1] (at 50.0 µM), 99.5% (active); in assay [2] (setting [7]), 99% (active); in assay [2] (setting [8]) it was 100% (active); in assay [2] (at 50.0 µM), 99.7% (active). Also, the growth inhibition was 100% (active) in assay [3] (setting [7]); 52% in assay [3] (setting [8]); 99.5% (active) in assay [3] (at 50.0 µM); 99% (active) in assay [4] (setting [7]); 27% in assay [4] (setting [8]); 98.3% (active) in assay [4] (at 50.0 µM). For the same compound, the growth inhibition in assay [5] (setting [7]) was 100% (active); in assay [5] (setting [8]), -2%; in assay [5] (at 50.0 µM), 99.6% (active); in assay [6] (setting [7]), 99% (active); in assay [6] (setting [8]), 53%; in assay [6] (at 50.0 µM), 99.3% (active).
Consider `C[C@]12CCC(O)CC1=CC[C@@H]1[C@@H]2CC[C@]2(C)C(=O)[C@H](n3ccnc3)C[C@@H]12` (stereo partly specified), for which the growth inhibition in assay [1] (setting [7]) was 21%; in assay [1] (setting [8]) it was 54%; in assay [1] (at 50.0 µM), 41.9%; in assay [2] (setting [7]), 12%; in assay [2] (setting [8]) it was 46%; in assay [2] (at 50.0 µM), 58%. Besides, the growth inhibition was 18% in assay [3] (setting [7]); 62% in assay [3] (setting [8]); 52.2% in assay [3] (at 50.0 µM); 29% in assay [4] (setting [7]); 51% in assay [4] (setting [8]); 38.2% in assay [4] (at 50.0 µM). Further, the growth inhibition in assay [5] (setting [7]) is 20%; in assay [5] (setting [8]), 56%; in assay [5] (at 50.0 µM), 38.9%; in assay [6] (setting [7]), 19%; in assay [6] (setting [8]) it was 51%; in assay [6] (at 50.0 µM) it was 75.6% (active).
